Hits are enriched below; roughly 3.8% of the tested compounds scored in any of these assays.
NTR1 ag: activates human neurotensin receptor 1; P30989; NTR1-U2OS beta-arrestin-GFP spot imaging, agonist mode; activation, % at 20 µM; 0.17% of 330,000 active; AID 493036;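 active = activation at or above 40% of the spot to cytoplasm intensity ratio, with at least 20 cells analyzed; inconclusive = wells under 20 cells, flagged as cytotoxic or low count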;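 also: 0% = DMSO without peptide and 100% = 100 nM NTR1 peptide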
Target sequence (P30989 whole entry, looked up): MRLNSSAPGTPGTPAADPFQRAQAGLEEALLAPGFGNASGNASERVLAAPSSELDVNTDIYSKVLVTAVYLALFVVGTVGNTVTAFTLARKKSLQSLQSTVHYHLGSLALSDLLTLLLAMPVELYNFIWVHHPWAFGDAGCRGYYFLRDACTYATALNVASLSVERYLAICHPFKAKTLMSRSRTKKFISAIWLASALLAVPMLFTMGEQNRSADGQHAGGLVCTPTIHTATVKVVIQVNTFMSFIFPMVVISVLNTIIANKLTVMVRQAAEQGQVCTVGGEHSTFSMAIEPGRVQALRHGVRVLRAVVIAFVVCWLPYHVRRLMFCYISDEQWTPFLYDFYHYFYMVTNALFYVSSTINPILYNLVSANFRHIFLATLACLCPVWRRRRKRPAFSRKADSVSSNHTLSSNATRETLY
Jurkat NFkB inh: inhibitors of the PMA/ionomycin-induced NF-kB reporter in Jurkat cells | PMA/ionomycin-induced NF-kB luciferase reporter, luminescence | inhibition, % at 4 µM | 0.53% of 330,000 active | AID 435003; in the data active = inhibition above about 50%
697 NFkB inh: lowers PMA/ionomycin-induced NF-kB signal in 697 B cells; 697 B-cell NF-kB luciferase reporter, 16 h; inhibition, % at 4 µM; 0.33% of 330,000 active; AID 435022; in the data active = inhibition above about 35%
A1 inh: inhibitors of the anti-apoptotic protein A1, read as caspase activation; caspase activation, % (no concentration beside the values); MEF A1-2A-BIM cells, Caspase-Glo 3/7 luminescence, 3 h; percent of clofoctol response, vehicle zero; 0.066% of 330,000 active;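 active = over half of replicate activation scores above 10%, or exactly half above 10 with the replicate mean above 10; inconclusive = replicate mean below 10 yet half the replicates above 10; inactive = over half of replicates below 10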
Beta cell apopt: blocks beta cell apoptosis. INS-1E cytokine-induced death, ATP luminescence, 48 h; percent of positive-control rescue, neutral wells zero. protection from apoptosis, % (no concentration beside the values). 0.8% of 300,000 active;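 active = Every replicate reaches about 75%, or at least half do and their mean reaches it too, limit read from the data; inconclusive = At least half of replicates reach the limit but their mean does not; inactive = Under half of replicates reach the limit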;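 also: 0% = cytokine-treated negative control wells and 100% = positive control rescue; higher means more ATP so stronger rescue from cytokine killing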
Mdm2 MdmX PPI: human Mdm2/MdmX binding inhibition; O15151+Q00987; SaOS-2 split-luciferase Mdm2/MdmX complementation, luminescence; inhibition, % at 8 µM; 3% of 330,000 active; AID 485346;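 active = inhibition of at least 50% at 8 µM in the primary screen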
Jurkat NFkB conf: inhibitors of the PMA/ionomycin-induced NF-kB reporter in Jurkat cells, retest | shares compounds with Jurkat NFkB inh | Jurkat NF-kB luciferase, 16 h | inhibition, % at 4 µM | 27% of 2,700 active;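 active = inhibition reaching about 45% at 4 µM in either replicate, limit read from the data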;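 also: plate controls were PMA/ionomycin stimulated DMSO wells for no effect and unstimulated DMSO wells for full effect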
697 NFkB conf: inhibitors of the PMA/ionomycin-induced NF-kB reporter in 697 B cells, retest | shares compounds with 697 NFkB inh | 697 B-cell NF-kB luciferase, 16 h | inhibition, % at 4 µM | 35% of 2,000 active | AID 449746; in the data active = inhibition mostly above about 28%, no sharp cut-off; inactive = mostly below about 22%
Mdm2-MdmX conf: confirmation of human Mdm2/MdmX interaction inhibitors; shares compounds with Mdm2 MdmX PPI; Mdm2-MdmX binding, luminescent assay; inhibition, % at 8 µM; 55% of 10,000 active; AID 489028; in the data active = inhibition above about 40%
FLuc counter: full-length luciferase inhibition in Mdm2/MdmX counter-screen | shares compounds with Mdm2 MdmX PPI | SaOS-2 full-length luciferase counterscreen, luminescence | inhibition, % at 8 µM | 77% of 6,200 active;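 active = mean inhibition at 8 µM reaching about 37%, which flags the compound as non-specific, limit read from the data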;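 also: p53-null SaOS-2 cells with luciferase driven by a doxycycline-inducible promoter; compound on cells about two nights before reading with doxycycline added after day one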
* hit, by the source's call.

Screening Cc1ccc(C2=NC(C)(C)N3C2C3c2ccc([N+](=O)[O-])cc2)cc1 (stereo not given) returned NTR1 ag 0, Jurkat NFkB inh 13, 697 NFkB inh 4, A1 inh 0, Beta cell apopt -6 and Mdm2 MdmX PPI -9.
Screening CN1/C(=C\C=C\C2=[N+](C)c3ccc4ccccc4c3C2(C)C)C(C)(C)c2ccccc21 returned NTR1 ag -5, Jurkat NFkB inh 99*, 697 NFkB inh 24, A1 inh -1, Beta cell apopt 100*, Mdm2 MdmX PPI 100*, Jurkat NFkB conf 84*, Mdm2-MdmX conf 100* and FLuc counter 0.
CN1/C(=C\C=Nc2ccccc2)C(C)(C)c2ccccc21 was read as NTR1 ag -1, Jurkat NFkB inh 3, 697 NFkB inh -60, A1 inh 0 and Mdm2 MdmX PPI 8.
C=C1C(=O)O[C@H]2C[C@@H](C)[C@@H]3C=CC(=O)[C@@]3(C)C[C@H]12 was read as NTR1 ag 2, Jurkat NFkB inh 88*, 697 NFkB inh -341, A1 inh 4, Beta cell apopt 104*, Mdm2 MdmX PPI 100*, Jurkat NFkB conf 63*, 697 NFkB conf -235, Mdm2-MdmX conf 96* and FLuc counter 53*.
C[C@@H]1O[C@@H](O[C@H]2C[C@@H](O)[C@]3(CO)[C@@H]4C(CC[C@]3(O)C2)[C@@]2(O)CC[C@H](C3COC(=O)C3)[C@@]2(C)C[C@H]4O)[C@H](O)[C@H](O)[C@H]1O (stereo not given in full) was read as NTR1 ag -2, Jurkat NFkB inh 95*, 697 NFkB inh inactive, A1 inh 0, Beta cell apopt 0, Mdm2 MdmX PPI 68*, Jurkat NFkB conf 67*, 697 NFkB conf inactive, Mdm2-MdmX conf 70* and FLuc counter 24.
For O=c1c2ccccc2nc(-c2ccccc2)n1-c1ccccc1 the results were NTR1 ag -1, Jurkat NFkB inh -17, 697 NFkB inh -9, A1 inh 1 and Mdm2 MdmX PPI 8.
CC(=O)O[C@H]1C(=O)[C@@]2(C)C([C@H](OC(=O)c3ccccc3)[C@]3(O)C[C@H](OC(=O)[C@H](O)[C@@H](NC(=O)Cc4ccccc4)c4ccccc4)C(C)=C1C3(C)C)[C@]1(OC(C)=O)CO[C@@H]1C[C@@H]2O (stereo not given in full) was read as NTR1 ag 4, Jurkat NFkB inh 62*, 697 NFkB inh -2, A1 inh 2, Beta cell apopt 5, Mdm2 MdmX PPI 66*, Jurkat NFkB conf 62*, Mdm2-MdmX conf 66* and FLuc counter 42*.
`C=C1C(=O)O[C@H]2[C@H]1[C@H](OC(=O)CC(=O)O[C@@H]1C[C@@H](C)[C@@H]3C=CC(=O)[C@@]3(C)[C@H]3OC(=O)C(=C)[C@H]13)C[C@@H](C)[C@H]1C=CC(=O)[C@]12C` gave NTR1 ag 5, Jurkat NFkB inh 19, 697 NFkB inh -76, A1 inh 0, Beta cell apopt 43 and Mdm2 MdmX PPI 49.
Nc1ccc(Cl)cc1C(=O)c1ccccc1Cl was read as NTR1 ag -2, Jurkat NFkB inh 25, 697 NFkB inh -1, A1 inh 1 and Mdm2 MdmX PPI 13.
Screening CNc1ccc2nc3ccccc3[n+](C)c2c1 returned NTR1 ag -2, Jurkat NFkB inh 81*, 697 NFkB inh 4, A1 inh 0, Beta cell apopt 93*, Mdm2 MdmX PPI 83*, Jurkat NFkB conf 6, Mdm2-MdmX conf 50* and FLuc counter 9.
C=C1C(=O)O[C@@H]2C[C@@H](C)[C@@H]3C=CC(=O)[C@@]3(C)[C@@H](OC(=O)CC(=O)O[C@H]3[C@@H]4C(=C)C(=O)O[C@@H]4C[C@@H](C)[C@@H]4C=CC(=O)[C@]43C)[C@H]12 was read as NTR1 ag 0, Jurkat NFkB inh 93*, 697 NFkB inh 104*, A1 inh -2, Beta cell apopt 132*, Mdm2 MdmX PPI 97*, Jurkat NFkB conf 100*, 697 NFkB conf 101*, Mdm2-MdmX conf 100* and FLuc counter 4.
`Cc1cc(C)n(CCOC(=O)C2C(C=C(Cl)Cl)C2(C)C)n1` (stereo not given) gave NTR1 ag 0, Jurkat NFkB inh -6, 697 NFkB inh -22, A1 inh 0, Beta cell apopt 0 and Mdm2 MdmX PPI 12.
Screening ClCCOCOCCCl returned NTR1 ag -2, Jurkat NFkB inh 2, 697 NFkB inh 14, A1 inh 0, Beta cell apopt -4 and Mdm2 MdmX PPI 18.
For COc1ccc(S(=O)(=O)NC(CC(=O)N2CCC3(CC2)OCCO3)C(C)C)cc1 (stereo not given) the results were NTR1 ag 0, Jurkat NFkB inh 18, 697 NFkB inh 11, A1 inh 1 and Mdm2 MdmX PPI 11.
For CC1CCC/C=C/C2CC(O)CC2C(O)/C=C/C(=O)O1 (stereo not given) the results were NTR1 ag 0, Jurkat NFkB inh 97*, 697 NFkB inh 69*, A1 inh 1, Beta cell apopt 99*, Mdm2 MdmX PPI 96*, Jurkat NFkB conf -22, 697 NFkB conf 80*, Mdm2-MdmX conf 100* and FLuc counter 52*.
